{"source": "paper PMC8384837", "about": "“Expanding the binding specificity for RNA recognition by a PUF domain”", "assay_in_all_cases": "yeast three-hybrid, YBZ-1, SC-Leu-His + 0.5 mM 3-AT, 4 days", "settings_in_all_cases": "tags: N-Gal4 AD-HA kept; label: inside an RPR1-promoter hybrid RNA with tandem MS2 sites; ssRNA", "key": {"[1]": {"molecular_target": "PUM1 PUF domain R5-KRH (Homo sapiens, UniProt Q14671 828-1176, C1007K;Q1011H)", "method_in_brief": "(§1)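 The interaction score is the log change in variant frequency from input to selection. Scores were computed in log2 with a pseudocount of 1 for absent variants, using Illumina sequencing of PCR-amplified repeat regions. The input came from four days on SC-Leu and the selection from four days on SC-Leu-His + 0.5 mM 3-AT. The cells were strain YBZ-1 (LexA–MS2 coat fusion, HIS3 reporter) co-expressing Pumilio-1 PUF domain libraries and matching RNA elements from a centromeric plasmid.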"}, "[2]": {"molecular_target": "PUM1 PUF domain R5-RFC (Homo sapiens, UniProt Q14671 828-1176, C1007R;R1008F;Q1011C)", "method_in_brief": "as §1"}, "[3]": {"molecular_target": "PUM1 PUF domain R5-KDK (Homo sapiens, UniProt Q14671 828-1176, C1007K;R1008D;Q1011K)", "method_in_brief": "as §1"}, "[4]": {"molecular_target": "PUM1 PUF domain R8-IYR (Homo sapiens, UniProt Q14671 828-1176, N1122I;Q1126R)", "method_in_brief": "as §1"}, "[5]": {"molecular_target": "PUM1 PUF domain R8-PFR (Homo sapiens, UniProt Q14671 828-1176, N1122P;Y1123F;Q1126R)", "method_in_brief": "as §1"}, "[6]": {"molecular_target": "PUM1 PUF domain R5-SQK (Homo sapiens, UniProt Q14671 828-1176, C1007S;R1008Q;Q1011K)", "method_in_brief": "as §1"}, "[7]": {"molecular_target": "T1, PUM1 PUF domain R6-IFG (Homo sapiens, UniProt Q14671 828-1176, N1043I;Y1044F;Q1047G)", "T1 sequence": "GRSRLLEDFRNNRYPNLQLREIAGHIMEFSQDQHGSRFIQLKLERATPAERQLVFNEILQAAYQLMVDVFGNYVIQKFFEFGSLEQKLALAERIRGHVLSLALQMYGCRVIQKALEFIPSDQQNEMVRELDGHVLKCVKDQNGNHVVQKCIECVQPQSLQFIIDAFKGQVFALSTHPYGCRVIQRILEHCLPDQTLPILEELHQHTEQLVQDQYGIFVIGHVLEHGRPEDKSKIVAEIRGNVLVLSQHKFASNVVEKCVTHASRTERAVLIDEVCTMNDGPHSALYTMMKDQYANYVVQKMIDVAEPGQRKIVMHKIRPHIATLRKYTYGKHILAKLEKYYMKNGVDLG", "method_in_brief": "as §1"}, "[8]": {"molecular_target": "T2, PUM1 PUF domain R6-IWG (Homo sapiens, UniProt Q14671 828-1176, N1043I;Y1044W;Q1047G)", "T2 sequence": "T1 sequence with F217W", "method_in_brief": "as §1"}, "[9]": {"molecular_target": "PUM1 PUF domain R1-KFL (Homo sapiens, UniProt Q14671 828-1176, S863K;R864F;Q867L)", "method_in_brief": "as §1"}, "[10]": {"molecular_target": "PUM1 PUF domain R4-PFG (Homo sapiens, UniProt Q14671 828-1176, N971P;H972F;Q975G)", "method_in_brief": "as §1"}, "[11]": {"molecular_target": "PUM1 PUF domain R4-EYR (Homo sapiens, UniProt Q14671 828-1176, N971E;H972Y;Q975R)", "method_in_brief": "as §1"}, "[12]": {"molecular_target": "PUM1 PUF domain R4-LRC (Homo sapiens, UniProt Q14671 828-1176, N971L;H972R;Q975C)", "method_in_brief": "as §1"}, "[13]": {"molecular_target": "T3, PUM1 PUF domain R6-RFV (Homo sapiens, UniProt Q14671 828-1176, N1043R;Y1044F;Q1047V)", "T3 sequence": "T1 sequence with I216R, G220V", "method_in_brief": "as §1"}, "[14]": {"molecular_target": "PUM1 PUF domain R3-CNE (Homo sapiens, UniProt Q14671 828-1176, R936N;Q939E)", "method_in_brief": "as §1"}, "[15]": {"molecular_target": "T4, PUM1 PUF domain R6-QYV (Homo sapiens, UniProt Q14671 828-1176, N1043Q;Q1047V)", "T4 sequence": "T1 sequence with I216Q, F217Y, G220V", "method_in_brief": "as §1"}, "[16]": {"molecular_target": "T5, PUM1 PUF domain R6-KYL (Homo sapiens, UniProt Q14671 828-1176, N1043K;Q1047L)", "T5 sequence": "T1 sequence with I216K, F217Y, G220L", "method_in_brief": "as §1"}, "[17]": {"molecular_target": "PUM1 PUF domain R3-TQE (Homo sapiens, UniProt Q14671 828-1176, C935T;R936Q;Q939E)", "method_in_brief": "as §1"}, "[18]": {"molecular_target": "PUM1 PUF domain R7-CSR (Homo sapiens, UniProt Q14671 828-1176, S1079C;N1080S;E1083R)", "method_in_brief": "as §1"}, "[19]": {"molecular_target": "PUM1 PUF domain R7-RSC (Homo sapiens, UniProt Q14671 828-1176, S1079R;N1080S;E1083C)", "method_in_brief": "as §1"}, "[20]": {"molecular_target": "PUM1 PUF domain R7-GCR (Homo sapiens, UniProt Q14671 828-1176, S1079G;N1080C;E1083R)", "method_in_brief": "as §1"}}, "note": "Where a chain is given by its changes, count along the chain named."}
{"sequence": "GGCUAGAACUAGUGGAUCCCCCGGCGCCCGGCGGCUCGAGCCCGGGUAAGUGUCAAUAGUCUGCAUGCCGCCGGGCGCCAUGCCUGCAGGUCGACUCUAGAAAACAUG", "values": [{"measurement": "binding signal", "setting": "[1]", "value": "4.38 log2 enrichment (interaction score)"}, {"measurement": "binding signal", "setting": "[2]", "value": "5.11 log2 enrichment (interaction score)"}, {"measurement": "binding signal", "setting": "[3]", "value": "2.95 log2 enrichment (interaction score)"}]}
{"sequence": "GGCUAGAACUAGUGGAUCCCCCGGCGCCCGGCGGCUCGAGCCCGGGUAAGCGUAAAUAGUCUGCAUGCCGCCGGGCGCCAUGCCUGCAGGUCGACUCUAGAAAACAUG", "values": [{"measurement": "binding signal", "setting": "[4]", "value": "6.47 log2 enrichment (interaction score)"}, {"measurement": "binding signal", "setting": "[5]", "value": "5.6 log2 enrichment (interaction score)"}]}
{"sequence": "GGCUAGAACUAGUGGAUCCCCCGGCGCCCGGCGGCUCGAGCCCGGGUAAGUGUUAAUAGUCUGCAUGCCGCCGGGCGCCAUGCCUGCAGGUCGACUCUAGAAAACAUG", "values": [{"measurement": "binding signal", "setting": "[6]", "value": "2.21 log2 enrichment (interaction score)"}]}
{"sequence": "GGCUAGAACUAGUGGAUCCCCCGGCGCCCGGCGGCUCGAGCCCGGGUAAGUGAAAAUAGUCUGCAUGCCGCCGGGCGCCAUGCCUGCAGGUCGACUCUAGAAAACAUG", "values": [{"measurement": "binding signal", "setting": "[7]", "value": "4.32 log2 enrichment (interaction score)"}, {"measurement": "binding signal", "setting": "[8]", "value": "1.15 log2 enrichment (interaction score)"}]}
{"sequence": "GGCUAGAACUAGUGGAUCCCCCGGCGCCCGGCGGCUCGAGCCCGGGUAAGUGUAAAUCGUCUGCAUGCCGCCGGGCGCCAUGCCUGCAGGUCGACUCUAGAAAACAUG", "values": [{"measurement": "binding signal", "setting": "[9]", "value": "4.43 log2 enrichment (interaction score)"}]}
{"sequence": "GGCUAGAACUAGUGGAUCCCCCGGCGCCCGGCGGCUCGAGCCCGGGUAAGUGUAUAUAGUCUGCAUGCCGCCGGGCGCCAUGCCUGCAGGUCGACUCUAGAAAACAUG", "values": [{"measurement": "binding signal", "setting": "[10]", "value": "7.12 log2 enrichment (interaction score)"}, {"measurement": "binding signal", "setting": "[11]", "value": "3.63 log2 enrichment (interaction score)"}]}
{"sequence": "GGCUAGAACUAGUGGAUCCCCCGGCGCCCGGCGGCUCGAGCCCGGGUAAGUGUAAAUAGUCUGCAUGCCGCCGGGCGCCAUGCCUGCAGGUCGACUCUAGAAAACAUG", "values": [{"measurement": "binding signal", "setting": "[12]", "value": "4.01 log2 enrichment (interaction score)"}, {"measurement": "binding signal", "setting": "[4]", "value": "4.7 log2 enrichment (interaction score)"}, {"measurement": "binding signal", "setting": "[2]", "value": "3.35 log2 enrichment (interaction score)"}, {"measurement": "binding signal", "setting": "[13]", "value": "3.56 log2 enrichment (interaction score)"}, {"measurement": "binding signal", "setting": "[14]", "value": "2.27 log2 enrichment (interaction score)"}, {"measurement": "binding signal", "setting": "[10]", "value": "6.55 log2 enrichment (interaction score)"}, {"measurement": "binding signal", "setting": "[5]", "value": "3.82 log2 enrichment (interaction score)"}, {"measurement": "binding signal", "setting": "[15]", "value": "3.63 log2 enrichment (interaction score)"}, {"measurement": "binding signal", "setting": "[16]", "value": "5.29 log2 enrichment (interaction score)"}, {"measurement": "binding signal", "setting": "[8]", "value": "3.59 log2 enrichment (interaction score)"}]}
{"sequence": "GGCUAGAACUAGUGGAUCCCCCGGCGCCCGGCGGCUCGAGCCCGGGUAAGUGUACAUAGUCUGCAUGCCGCCGGGCGCCAUGCCUGCAGGUCGACUCUAGAAAACAUG", "values": [{"measurement": "binding signal", "setting": "[10]", "value": "6.74 log2 enrichment (interaction score)"}, {"measurement": "binding signal", "setting": "[11]", "value": "1.63 log2 enrichment (interaction score)"}]}
{"sequence": "GGCUAGAACUAGUGGAUCCCCCGGCGCCCGGCGGCUCGAGCCCGGGUAAGUGUAAGUAGUCUGCAUGCCGCCGGGCGCCAUGCCUGCAGGUCGACUCUAGAAAACAUG", "values": [{"measurement": "binding signal", "setting": "[14]", "value": "3.08 log2 enrichment (interaction score)"}, {"measurement": "binding signal", "setting": "[17]", "value": "2.29 log2 enrichment (interaction score)"}]}
{"sequence": "GGCUAGAACUAGUGGAUCCCCCGGCGCCCGGCGGCUCGAGCCCGGGUAAGUGUAAAUUGUCUGCAUGCCGCCGGGCGCCAUGCCUGCAGGUCGACUCUAGAAAACAUG", "values": [{"measurement": "binding signal", "setting": "[9]", "value": "2.99 log2 enrichment (interaction score)"}]}
{"sequence": "GGCUAGAACUAGUGGAUCCCCCGGCGCCCGGCGGCUCGAGCCCGGGUAAGUUUAAAUAGUCUGCAUGCCGCCGGGCGCCAUGCCUGCAGGUCGACUCUAGAAAACAUG", "values": [{"measurement": "binding signal", "setting": "[18]", "value": "3.61 log2 enrichment (interaction score)"}]}
{"sequence": "GGCUAGAACUAGUGGAUCCCCCGGCGCCCGGCGGCUCGAGCCCGGGUAAGUCUAAAUAGUCUGCAUGCCGCCGGGCGCCAUGCCUGCAGGUCGACUCUAGAAAACAUG", "values": [{"measurement": "binding signal", "setting": "[19]", "value": "2.75 log2 enrichment (interaction score)"}, {"measurement": "binding signal", "setting": "[20]", "value": "5.49 log2 enrichment (interaction score)"}]}
